Results published in the supplement of paper PMC8047044.
Structures can show the parent of a compound that is named as a salt.

Key:
[1] = system: Neuro-2a; test: neurite formation score, plate-normalized to DMSO control mean 5.04 (score (0-8 scale)); higher = more or longer neurites; conditions: 1 µM
Method: (§1)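 Neuro-2a mouse neuroblastoma cells in PLL-coated 96-well plates were pre-treated for 1 h in DMEM(+) with each kinase inhibitor at 1 µM, then switched to serum-free DMEM(-) with inhibitor to induce neurite outgrowth and fixed about 2-3 h later. Three blinded observers scored neurite formation from 0 (no neurites) to 8 (long neurites on almost all cells).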

[2] = system: Neuro-2a; test: as above; conditions: 0.1 µM
Method: as §1, with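 “at 0.1” for “at 1”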

Structure (SMILES)	neurite formation score [1]	neurite formation score [2]
Nc1nc(N)c2nc(-c3cccc(O)c3)c(-c3cccc(O)c3)nc2n1	4.24	–
CC(C)(C)Cn1c(N)nc2ccc(-c3[nH]c(C(C)(C)C)nc3-c3ccc(F)cc3)nc21	4.57	–
Cc1cc2c(F)c(Oc3ncnn4cc(OC[C@@H](C)O)c(C)c34)ccc2[nH]1	4.57	–
COc1cc2c(c(OC)c1OC)-c1c(cc3c(c1OC)OCO3)CC(C)C(C)C2 (centres undefined) [Schizandrin B]	4.88	–
COc1cccc(-c2cc(=O)c3ccccc3o2)c1N	3.57	–
NC(=O)c1ncn([C@@H]2O[C@H](CO)[C@@H](O)[C@H]2O)c1N	4.57	–
Cc1c(F)cc(C(=O)NC2CC2)cc1-c1ccc(C(=O)NCC(C)(C)C)cn1 [Losmapimod]	5.21	–
COc1cc2ncnc(Nc3cccc(Br)c3)c2cc1OC	4.14	5.09
Cn1c(=O)n(-c2ccc(C(C)(C)C#N)cc2)c2c3cc(-c4cnc5ccccc5c4)ccc3ncc21	2.9	5.21
CNC(=O)c1cc(Oc2ccc(NC(=O)Nc3ccc(Cl)c(C(F)(F)F)c3)c(F)c2)ccn1 [Regorafenib hydrochloride]	3.69	–
COc1cc(N2CCOCC2)ccc1Nc1ncc(F)c(Nc2ccccc2NS(C)(=O)=O)n1	4.54	–
COc1ccc2c(c1)c(C1=C(c3c[nH]c4ccccc34)C(=O)NC1=O)cn2CCCN(C)C	5.24	5.54
C=CC(=O)Nc1ccc2ncnc(Nc3ccc(OCc4cccc(F)c4)c(Cl)c3)c2c1	4.24	4.21
Cc1cnc(Nc2ccc(F)cc2Cl)nc1-c1c[nH]c(C(=O)N[C@H](CO)c2cccc(Cl)c2)c1	3.69	4.58
